# Experimental data as given in PubChem BioAssay AID686978 (National Center for Advancing Translational Sciences (NCATS), 2013).
# “And” between values parts separate entries of the source, which are not always exact repeats. Equal entries are not always repeated. Out of some 420,000 compounds screened, about 64,000 (15%) were called active. About 27% were inconclusive and are not listed. Calls come from the whole dose curve; as a rule, active = well fitted inhibition curve with a large enough effect; inconclusive = small, poorly fitted or top-dose-only effect; inactive = flat fitted curve, though single readings scatter. A selection follows. Entries that show only a call come without a potency. The source holds several records for some structures; these can differ, active in one and inactive in another.
# Assay: qHTS for Inhibitors of human tyrosyl-DNA phosphodiesterase 1 (TDP1): qHTS in cells in absence of CPT; note: nearly all actives have a fitted effect of over 55% in size
# Conditions: DT40 Tdp1-/- hTDP1 cells, no CPT, ATP luminescence, 48 h; activity change, negative = growth inhibition: at 46.2 µM (top of the series)
# How it was run: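 A cellular qHTS used chicken DT40 cells lacking endogenous Tdp1 but carrying stably transfected human TDP1. Compounds were applied without camptothecin, and cell growth kinetics were judged by ATP-dependent luminescence after ≥48 hr.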
# Potency is the fitted concentration of half-maximal effect.
row,SMILES,Potency
1,O=C(CCSc1ccccc1)NCCSc1ccccn1,inactive
2,CC(C)OC(=O)c1cc(NC(=O)C2C3CCC(O3)C2C(=O)O)cc(C(=O)OC(C)C)c1 (stereo unspecified),inactive
3,O=C1NC2(CCCCC2)N=C1c1ccccc1,inactive
4,CCOC(=O)[C@]12CCCC=C1N(CCC1=CCCCC1)C(=O)[C@H](CC(=O)NCCCOC)C2,20.6 µM (active)
5,CC1(C)Cc2ccccc2-c2[nH]c(=S)[nH]c(=O)c21,inactive
6,Cc1ccc(NC(=O)c2ccc(Oc3ncccn3)cc2)cc1,inactive
7,CCCCOCCCNC(=O)C[C@@H]1C[C@@]2(C(=O)OCC)CCCC=C2N(CCC2=CCCCC2)C1=O,18.4 µM (active)
8,O=C(Nc1ccc(NC(=O)c2ccc3c(c2)OCO3)cc1)c1cccc(Cl)c1,inactive
9,CC(Sc1nnc(COc2ccccc2)n1-c1ccccc1)C(=O)O (stereo unspecified),inactive
10,CC1=C(C(=O)N(C)C)C(c2ccccc2OC(F)F)NC(=O)N1 (stereo unspecified),inactive
11,Cc1occc1C(=O)N1CCCc2ccccc21,inactive
12,COc1ccc(C2Sc3ccccc3NC3=C2C(=O)c2ccccc23)c(OC)c1OC (stereo unspecified),1.84 µM (active)
13,Cc1ccc(N2C(=O)CC(Sc3ncn[nH]3)C2=O)cc1 (stereo unspecified),4.61 µM (active)
14,O=S(=O)(c1ccc(Sc2nnc3ccccn23)nc1)N1CCOCC1,inactive
15,C=CCNC(=O)c1ccc2nc(-c3ccco3)c(-c3ccco3)nc2c1,11.2 µM (active)
16,Cc1ccc(N2C(=O)C(NC(=O)c3c(F)cccc3F)(C(F)(F)F)C3=C2CC(C)(C)CC3=O)cc1 (stereo unspecified),inactive
17,CC(C)CCC(=O)Nc1cc(S(=O)(=O)N2CCOCC2)ccc1N1CCCC1,inactive
18,CCn1c(CC(=O)Nc2ccccc2C)nnc1SCC(=O)NC1=NCCS1,inactive
19,CC1=C(C(=O)OC2CCCCC2)C(c2ccccc2F)NC(=O)N1 (stereo unspecified),inactive
20,Cn1cccc1/C=C1\SC(=S)N(NC(=O)c2ccc(Cl)cc2)C1=O,inactive
21,CCOC(=O)[C@]12CCCC=C1N(CCC1=CCCCC1)C(=O)[C@H](CC(=O)N1CCSCC1)C2,16.4 µM (active)
22,O=C(COc1ccccc1Cl)Nn1cnnc1,inactive
23,N#C/C(=C\c1ccc(O)c(O)c1)C(N)=O,inactive and 29.9 µM (active)
24,CCOC(=O)CSc1nnc(CNC(=O)c2ccco2)n1-c1ccc(F)cc1,inactive
25,CCN1CCN(CCNC(=O)c2ccc3c(c2)NC(=O)/C(=C\c2cccc(Cl)c2)S3)CC1,16.4 µM (active)
26,Cc1ccc(NC(=O)C2CCCN2C(=O)OCc2ccccc2)cc1C (stereo unspecified),inactive

row,SMILES,Potency
1,C/C(=N\NC(=O)c1cccc(N2CCCC2=O)c1)c1ccc(N)cc1,inactive
2,Cc1ccc(OCC(=O)Nc2ccc(Cl)c(-c3nc4ccccc4[nH]3)c2)cc1C,inactive
3,O=C(Nc1ccc(NC(=O)c2cccs2)cc1)c1ccc2ccccc2c1,inactive
4,CC(=O)NC1=NN(C(C)=O)C(C)(c2ccc(Cl)s2)S1 (stereo unspecified),5.17 µM (active)
5,O=C(NCc1ccc2c(c1)OCO2)c1ccc(Cl)s1,inactive
6,COC(=O)[C@]12CCCCC=C1N(CCC1=CCCCC1)C(=O)[C@H](CC(=O)N1CCSCC1)C2,16.4 µM (active)
7,COc1ccc(CNC(=O)C2CCCC2)cc1,inactive
8,COCCNC(=O)C(c1ccc(O)cc1)N(C(=O)CCC(=O)Nc1nccs1)c1ccc(C)cc1 (stereo unspecified),inactive
9,CCc1ccc(C(=O)COC(=O)c2ccco2)cc1,inactive
10,COc1ccc(C2=NOC3(CC(=O)N(c4ccc(C)cc4)C3=O)C2)cc1 (stereo unspecified),inactive
11,COc1ccc(-c2cc(=O)oc3cc(OC(C)C(=O)NCC4CCC(C(=O)O)CC4)ccc23)cc1 (stereo unspecified),inactive
12,COc1ccc(S(=O)(=O)N2CCOC2CNC(=O)C(=O)NCc2ccncc2)cc1C (stereo unspecified),inactive
13,COC(=O)[C@]1(C)CCC[C@@]2(C)C3CC[C@]4(OC(C)=O)C[C@@]3(CCC21)CC4=NO (stereo partly specified),16.4 µM (active)
14,O=c1c(NCc2cccs2)nccn1-c1ccccc1,inactive
15,COc1ccccc1C1C2=C(COC2=O)Nc2cc3c(cc21)OCO3 (stereo unspecified),inactive
16,CC(=O)NCCn1c(SCC(=O)Nc2ccc(C)cc2)nc2ccccc2c1=O,inactive
17,CC(C)C(NC(=O)c1c(F)cccc1F)C(=O)NNC(=O)c1ccccc1 (stereo unspecified),inactive
18,Cc1ccc(S(=O)(=O)CC(=O)NC(C)c2ccccc2)cc1 (stereo unspecified),inactive
19,Cc1cc(C)nc(N(C#N)CC(=O)Nc2ccccc2)n1,inactive
20,CC(C)OCCCNc1nc2c(c(=O)n(Cc3ccccc3F)c(=O)n2C)n1C,inactive
21,C[n+]1ccccc1C1CCCC/C1=N\Nc1ccc([N+](=O)[O-])cc1[N+](=O)[O-] (stereo unspecified),inactive
22,O=C(c1cc2ccccc2s1)N1CCN(c2ccccn2)CC1,inactive
23,CCc1ccc(CN(Cc2ccco2)C(=O)c2ccccc2Cl)cc1,20.6 µM (active)
24,CCCCOP(=O)(c1ccc(N(C)C)cc1)C(O)c1cc(OC)ccc1OC (stereo unspecified),inactive
25,CCc1cccc(C)c1NC(=O)COC(=O)CC1CCCC1,inactive
